# ANO1 block: mouse TMEM16A channel inhibition, primary screen; actives 1.2% (n = 310,000); normalized B-score (activity score, 25-100; higher = stronger inhibition) at 10 µM; AID 588511; HEK293 TMEM16A/YFP iodide influx fluorescence, ionomycin;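 active = ratio plate-corrected score three or more library SD toward inhibition, starting fluorescence score within five deviations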;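 note: score derived from kinetic fluorescence span divided by baseline fluorescence per well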
# PKA-R2B activ: activates the human PKA-R2B holoenzyme complex; activation, % at 11.4 µM; P22694+P31323; PKA-R2B holoenzyme dissociation, Cy5-IP20 fluorescence polarization; R2B truncated from residue 108, S112A mutant; 0% DMSO only, 100% 113 µM cGMP; actives 0.079% (n = 340,000);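 active = activation above a cutoff set at the mean over all compounds plus 3 SD, cut at about 18% in these data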;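 note: higher means more holoenzyme dissociation and a rise in polarization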
# ANO1 activ: activators or potentiators of mouse TMEM16A chloride channel; B-score at 10 µM; AID 623877; Q8BHY3; HEK293 TMEM16A/YFP-H148Q/I152L, iodide quench fluorescence; hits give low values; actives 0.3% (n = 340,000);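 active = fluorescence-ratio B-score plate-corrected deviation score at least 3 library SD below zero, with starting fluorescence score within 5 deviations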;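 note: channel opened by trigger with iodide after compound preincubation; score built on the fluorescence ratio of max minus min over baseline; more negative score means more quench and so TMEM16A activation or potentiation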
# CHT block: inhibitors of human choline transporter CHT | CHT-expressing cells, membrane potential dye, choline response; hits give low values | AID 488975 | actives 0.86% (n = 310,000) | B-score at 10 µM | Q9GZV3;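 active = B-score over 3 SD under the library average, and starting fluorescence ratio not unusually high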;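 note: choline stimulus applied at its EC90 after an EC20 pre-addition; B-score computed on integrated fluorescence ratio after choline addition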
# CHT PAM: allosterically activates the human high affinity choline transporter; Q9GZV3; CHT-expressing cells, membrane potential dye, choline EC20; hits give high values; LV-AA mutant CHT in HEK293 cells; B-score at 10 µM; actives 0.49% (n = 310,000); AID 488977;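 active = initial fluorescence not abnormally high and integrated response B-score, plate-corrected, over 3 SD above library mean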
# PKA-R1A act: PKA-R1A complex activation. PKA-R1A dissociation, Cy5-IP20 fluorescence polarization; scaled: DMSO 0%, 113 µM cGMP 100%. activation, % at 11.4 µM. actives 0.083% (n = 340,000). AID 504707;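 active = percent activation above the mean of all tested compounds plus 3 SD, cut at about 19% in these data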;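 note: higher means more PKAc released from R1A so a rise in polarization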
# TMEM16A reconf: re-confirmation of mouse TMEM16A chloride channel inhibitors; actives 39% (n = 2,300); HEK293 TMEM16A/YFP-H148Q, iodide quench fluorescence; ionomycin added to raise cell calcium; shares compounds with ANO1 block; inhibition, % at 10 µM;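 active = mean duplicate percent inhibition, scaled so buffer wells are 0 and the reference blocker 100, over three buffer SD above buffer mean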
# HEK293 Ca mobil: alters calcium mobilization in TMEM16A HEK293 cells, counter-screen | shares compounds with ANO1 block | TMEM16A/YFP HEK293, Fluo4 calcium mobilization | calcium response (% of ionomycin), % at 10 µM | actives 2% (n = 2,300);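 active = duplicate-averaged calcium signal over 20% of the ionomycin maximum, relative to buffer baseline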;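 note: each well's signal is peak minus trough fluorescence divided by its pre-addition baseline; 0% = buffer wells and 100% = ionomycin wells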
# Parental YFP cnt: acts in parental YFP-HEK293 cells lacking TMEM16A, counter-screen; shares compounds with ANO1 block; AID 652233; 2,300 tested, under 10 active; iodide YFP quench, ionomycin; YFP ratio F(max-min)/F0 at 10 µM;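 active = yellow fluorescent protein signal ratio exceeding the buffer control mean by over 5 SD of those controls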;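 note: ratio is mean of duplicate wells from kinetic YFP trace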
# ClC-1 rat inh: blocks the rat ClC-1 voltage-dependent chloride channel. shares compounds with ANO1 block. CHO ClC-1-YFP, iodide influx fluorescence quench; iodide control reads 0, buffer control 100. ratio percent, % at 10 µM. 2,300 tested, under 10 active. AID 652236;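 active = duplicate-mean ratio percent above the mean of iodide-only control wells, which defines zero, plus 5 of their SD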;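 note: higher percent means stronger block of ClC-1 iodide influx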
# An asterisk follows results filed as active; i = inactive; . = not tested or not shown. Hits are enriched below; roughly 2.5% of the tested compounds scored in any of these assays.
SMILES,ANO1 block,PKA-R2B activ,ANO1 activ,CHT block,CHT PAM,PKA-R1A act,TMEM16A reconf,HEK293 Ca mobil,Parental YFP cnt,ClC-1 rat inh
CCOC(=O)c1ccccc1NC(=O)CSc1nnc(COc2ccccc2C)n1C,25*,-4,i,i,i,2,i,i,-1.2,-8
CCCCCCCCCCCC1=C(O)C(=O)C=C(O)C1=O,i,2,i,i,i,-12,.,.,.,.
Oc1[nH]c2ccccc2c1N=Nc1ccccc1Cl,.,5,i,.,.,0,.,.,.,.
O=C(Nc1sc(-c2ccccc2)cc1C(=O)O)c1ccccc1,i,-9,i,i,i,-5,.,.,.,.
CC1CCN(c2ncnc3c2cnn3Cc2ccc(Cl)cc2)CC1,i,-13,i,i,i,-6,i,i,-0.96,-10
Cc1nnc(SCC(=O)Nc2nc(-c3ccccc3)cs2)n1N,100*,7,i,i,i,1,i,i,-1,-10
COc1cc(Nc2nc3ccccc3n3nnnc23)cc(OC)c1OC,i,-4,i,i,i,-2,i,i,-0.81,-4
CC1Sc2ccc(S(=O)(=O)N3CCC(C(=O)Nc4ccc(Cl)cc4)CC3)cc2NC1=O (configuration not stated),25*,-1,i,i,i,0,32%*,i,-1.4,-10
N#CCc1ccc(NS(=O)(=O)c2ccc(C3CCCCC3)cc2)cc1,25*,-19,i,i,i,-13,34%*,i,-0.91,-10
S=c1[nH]c2cc(-c3ccccc3)ccc2o1,25*,1,i,i,i,8,i,i,-1,-10
CCC(C)Sc1ccc([C@@H]2[C@H]3C(=O)N(CC)C(=O)[C@H]3[C@]3(C(=O)OC)CCCCN23)cc1 (some centres not stated),i,-14,i,i,i,-3,28%*,i,-0.71,13
COC(=O)c1ccc(N2NC(=O)/C(=C/c3cc(OC)c(O)c(OC)c3)C2=O)cc1,i,-1,i,i,i,-7,i,i,-0.75,-34
COc1ccc(N2CCN(S(=O)(=O)c3c(C(=O)N4CCOCC4)c(C)n(C)c3C)CC2)cc1,i,-8,i,i,i,-10,.,.,.,.
Cc1ccc(N/C(N)=N/c2nc(C)cc(N3CCCCC3)n2)c(C)c1,100*,-5,-6.3*,i,i,-3,62%*,i,-0.92,-29
Cc1c(/C=N/NC(=O)c2ccc(O)cc2)c2ccccn2c1C(=O)c1ccc(F)cc1,i,-6,i,i,i,-2,.,.,.,.
O=C(COC(=O)C1CCC(=O)N1)Nc1ccccc1OC(F)F (configuration not stated),.,-10,i,.,.,-11,.,.,.,.
CCOC(OCC)P(=O)(c1ccccc1)c1ccccc1,i,2,i,i,i,5,i,i,-1.2,-2
Cc1ccc(C(=O)N(Cc2nc3ccccc3c(=O)[nH]2)C2CCCC2)cc1,100*,-8,i,i,i,1,i,i,-1,-12
CCOC(=O)c1ccccc1NS(=O)(=O)c1ccc(OCC)cc1,25*,-8,i,i,i,6,i,i,-1.2,-8
O=C(CN1CCN(Cc2ccccc2)CC1)N1CCCc2ccccc21,i,3,i,i,i,-16,.,.,.,.
CCOC(=O)[C@H](CCc1ccccc1)N[C@@H](C)C(=O)N1[C@H](C(=O)O)C[C@@H]2CCC[C@@H]21,i,-1,i,i,i,7,.,.,.,.
O=C(COc1ccc(Cl)cc1)Nc1ccc(Cc2ccncc2)cc1,25*,-4,i,i,i,-7,17%*,i,-1,-4
O=C(NCc1cccc(Cl)c1)c1cccc(OC2CCN(C(=O)C3CC3)CC2)c1,100*,4,i,i,i,-6,i,i,-1.1,-17
O=C(NCc1ccc(Cl)cc1)c1ccccc1Oc1ccccc1,100*,5,i,i,i,-3,i,i,-0.97,-2
Cc1ccc2ncnc(Nc3ccccc3)c2c1,i,3,i,i,i,-19,.,.,.,.
SMILES,ANO1 block,PKA-R2B activ,ANO1 activ,CHT block,CHT PAM,PKA-R1A act,TMEM16A reconf,HEK293 Ca mobil,Parental YFP cnt,ClC-1 rat inh
N#Cc1c(C(F)(F)F)cc(=O)n2c1[nH]c1ccccc12,100*,8,i,i,i,-6,35%*,22%*,-1,-20
Cc1noc(C)c1S(=O)(=O)N(C)C[C@H]1Oc2c(NC(=O)Nc3ccc(C(F)(F)F)cc3)cccc2C(=O)N([C@H](C)CO)C[C@@H]1C,.,-3,.,.,.,-4,.,.,.,.
O=C(Oc1cccc(Nc2ncnc3ccccc23)c1)c1ccccc1Cl,100*,-5,i,i,i,-16,18%*,i,-1.2,-12
Cc1cccc(N2CCN(C(=O)CN3CCOc4ccccc43)CC2C)c1 (configuration not stated),25*,-9,i,i,i,-2,i,i,-1.1,-12
O=C(Nc1nc(-c2nc3ccccc3s2)cs1)c1ccc(S(=O)(=O)N2CCOCC2)cc1,100*,-10,i,i,i,-12,33%*,i,-0.91,-22
Cc1ccc(NS(=O)(=O)c2ccc(-c3cnc(C4CC4)o3)cc2)c(C)c1,i,1,i,i,i,-4,.,.,.,.
CCCc1cc(=O)n2[nH]cc(-c3ccc(Cl)cc3)c2n1,100*,4,i,i,i,5,i,i,-0.93,-14
O=S(=O)(Nc1ccccc1O)c1ccc(-c2ccccc2)cc1,100*,-15,i,i,i,-21,58%*,i,-1.1,-24
COc1cccc(CN2CC(C(=O)NCc3cnn(C)c3)CCC2=O)c1 (configuration not stated),i,-3,i,i,i,0,.,.,.,.

# Compound activity: PubChem, several laboratories
